# Measurements: article PMC11062922 (Nature Chemical Biology, 2023)
# Read-outs that look alike come from different tables or passages of the source.
# Legend:
# Parameters in all cases: species or system human, MV4-11 + K-562 + COLO205 + SK-N-BE2 + OVCAR-8
# [1] = system: AKT1; details: read-out: apparent Kd, n = 1
# [2] = system: AKT2; details: read-out: apparent Kd, n = 1
# [3] = system: CDK16; details: read-out: apparent Kd; compound concentrations:100 nM and 1000 nM (sheet 'Samples'); n = 1
# [4] = system: CDK6; details: read-out: apparent Kd; compound concentrations:100 nM and 1000 nM (sheet 'Samples'); n = 1
# [5] = system: GSK3A; details: read-out: apparent Kd, n = 1
# [6] = system: GSK3B; details: read-out: apparent Kd; compound concentrations:100 nM and 1000 nM (sheet 'Samples'); n = 1
# [7] = system: MAP2K1; details: read-out: apparent Kd, n = 1
# [8] = system: MAP2K2; details: read-out: apparent Kd; compound concentrations:100 nM and 1000 nM (sheet 'Samples'); n = 1
# [9] = system: MAP3K1; details: read-out: apparent Kd; compound concentrations:100 nM and 1000 nM (sheet 'Samples'); n = 1
# [10] = system: MYLK3; details: read-out: apparent Kd; compound concentrations:100 nM and 1000 nM (sheet 'Samples'); n = 1
# [11] = system: NLK; details: read-out: apparent Kd; compound concentrations:100 nM and 1000 nM (sheet 'Samples'); n = 1
# [12] = system: NQO1; details: read-out: apparent Kd, n = 1
# [13] = system: STK11; details: read-out: apparent Kd; compound concentrations:100 nM and 1000 nM (sheet 'Samples'); n = 1
# [14] = system: STK26; details: read-out: apparent Kd; compound concentrations:100 nM and 1000 nM (sheet 'Samples'); n = 1
# [15] = system: TGFBR2; details: read-out: apparent Kd; compound concentrations:100 nM and 1000 nM (sheet 'Samples'); n = 1
# [16] = system: ADRBK1; details: read-out: apparent Kd, compound concentrations: 100 nM and 1000 nM (sheet 'Samples'), n = 1
# [17] = system: MAPK14; details: read-out: apparent Kd; compound concentrations: 100 nM and 1000 nM (sheet 'Samples'), CATDS: 0.54620788714076096; n = 1
# [18] = system: MAPK9; details: read-out: apparent Kd; compound concentrations: 100 nM and 1000 nM (sheet 'Samples'), CATDS: 0.17242966969454199; n = 1
# [19] = system: MAPKAPK2; details: read-out: apparent Kd; compound concentrations: 100 nM and 1000 nM (sheet 'Samples'), CATDS: 0.40894707261739799; n = 1
# [20] = system: FLT3; details: read-out: apparent Kd; compound concentrations: 100 nM and 1000 nM (sheet 'Samples'), CATDS: 0.87351473919373701; n = 1
# [21] = system: NNT; details: read-out: apparent Kd; compound concentrations: 100 nM and 1000 nM (sheet 'Samples'), CATDS: 0.20642475044215899; n = 1
# [22] = system: PDGFRB; details: read-out: apparent Kd; compound concentrations: 100 nM and 1000 nM (sheet 'Samples'), CATDS: 0.21575328371949701; n = 1
# [23] = system: CSNK1D; details: read-out: apparent Kd; compound concentrations: 100 nM and 1000 nM (sheet 'Samples'), CATDS: 0.21502598337996101; n = 1
# [24] = system: CSNK1E; details: read-out: apparent Kd; compound concentrations: 100 nM and 1000 nM (sheet 'Samples'), CATDS: 0.16970430448232399; n = 1
# [25] = system: RIOK2; details: read-out: apparent Kd; compound concentrations: 100 nM and 1000 nM (sheet 'Samples'), CATDS: 0.18913150983507701; n = 1
# [26] = system: AKT3; details: read-out: apparent Kd; compound concentrations: 100 nM and 1000 nM (sheet 'Samples'), CATDS: 0.118826721397903; n = 1
# [27] = system: CDK17; details: read-out: apparent Kd; compound concentrations: 100 nM and 1000 nM (sheet 'Samples'), CATDS: 8.1529480800730997E-2; n = 1
# [28] = system: CDK9; details: read-out: apparent Kd; compound concentrations: 100 nM and 1000 nM (sheet 'Samples'), CATDS: 7.5399196753672404E-2; n = 1
# [29] = system: CSNK1A1; details: read-out: apparent Kd; compound concentrations: 100 nM and 1000 nM (sheet 'Samples'), CATDS: 8.2829529423840004E-2; n = 1
# [30] = system: HCK; details: read-out: apparent Kd; compound concentrations: 100 nM and 1000 nM (sheet 'Samples'), CATDS: 0.17397087448623899; n = 1
# [31] = system: ILK; details: read-out: apparent Kd; compound concentrations: 100 nM and 1000 nM (sheet 'Samples'), CATDS: 8.7046948596417206E-2; n = 1
# [32] = system: RIPK3; details: read-out: apparent Kd; compound concentrations: 100 nM and 1000 nM (sheet 'Samples'), CATDS: 8.3707794531398802E-2; n = 1
# [33] = system: TP53RK; details: read-out: apparent Kd; compound concentrations: 100 nM and 1000 nM (sheet 'Samples'), CATDS: 8.4353152889517405E-2; n = 1
# [34] = compound concentrations:100 nM and 1000 nM (sheet 'Samples')
smiles,measurement,setting,value
O=C(Nc1n[nH]c2nc(-c3cccc(O)c3)ccc12)C1CC1 [SB-711805],potency estimated from few doses,[1]; [34],1900 nM
same,potency estimated from few doses,[2]; [34],2070 nM
same,potency estimated from few doses,[3],2150 nM
same,potency estimated from few doses,[4],1880 nM
same,potency estimated from few doses,[5]; [34],147 nM
same,potency estimated from few doses,[6],223 nM
same,potency estimated from few doses,[7]; [34],2170 nM
same,potency estimated from few doses,[8],2290 nM
same,potency estimated from few doses,[9],1840 nM
same,potency estimated from few doses,[10],1310 nM
same,potency estimated from few doses,[11],1150 nM
same,potency estimated from few doses,[12]; [34],1330 nM
same,potency estimated from few doses,[13],2400 nM
same,potency estimated from few doses,[14],2270 nM
same,potency estimated from few doses,[15],644 nM
Cl.Cn1c(=O)c(Oc2ccc(F)cc2F)cc2cnc(NCC(C)(C)O)nc21 [RO3308967-001],potency estimated from few doses,[16]; CATDS: 0.168792750193444,1780 nM
same,potency estimated from few doses,[17],44 nM
same,potency estimated from few doses,[18],1600 nM
same,potency estimated from few doses,[19],76.7 nM
Cc1cccc(Nc2ncc(-c3ccccc3)o2)c1 [GW632046X],potency estimated from few doses,[16]; CATDS: 0.18601551584516901,1420 nM
same,potency estimated from few doses,[20],26.1 nM
same,potency estimated from few doses,[21],1000 nM
same,potency estimated from few doses,[22],873 nM
Clc1ccc(CNc2nccc(-c3cnn4ncccc34)n2)cc1 [GW781673X],potency estimated from few doses,"[1]; compound concentrations: 100 nM and 1000 nM (sheet 'Samples'), CATDS: 0.20624871442291401",1400 nM
same,potency estimated from few doses,[23],1290 nM
same,potency estimated from few doses,[24],2140 nM
same,potency estimated from few doses,"[5]; compound concentrations: 100 nM and 1000 nM (sheet 'Samples'), CATDS: 0.23143029559655601",1130 nM
same,potency estimated from few doses,[25],1670 nM
Cl.N#CCc1ccc(Nc2nccc(Nc3ccc(Oc4ccccc4)cc3)n2)cc1 [GW639905A],potency estimated from few doses,"[2]; compound concentrations: 100 nM and 1000 nM (sheet 'Samples'), CATDS: 8.2827110731653497E-2",1920 nM
same,potency estimated from few doses,[26],954 nM
same,potency estimated from few doses,[27],1990 nM
same,potency estimated from few doses,[28],2420 nM
same,potency estimated from few doses,[29],1920 nM
same,potency estimated from few doses,[30],532 nM
same,potency estimated from few doses,[31],1720 nM
same,potency estimated from few doses,"[7]; compound concentrations: 100 nM and 1000 nM (sheet 'Samples'), CATDS: 8.98649962952279E-2",1610 nM
same,potency estimated from few doses,"[12]; compound concentrations: 100 nM and 1000 nM (sheet 'Samples'), CATDS: 9.3069785012321701E-2",1500 nM
same,potency estimated from few doses,[32],1880 nM
same,potency estimated from few doses,[33],1850 nM
